Source: PubChem BioAssay (NCATS)
Records with an inconclusive call do not appear. Calls of active or inactive are those of the source. Unless noted, calls come from the whole dose curve; as a rule, active = well fitted curve in either direction with a large enough effect (not every such curve was filed as active); inconclusive = small, poorly fitted or top-dose-only effect, or another doubt; inactive = flat fitted curve, though single readings scatter.

Key:
[1] = biological target: Mitogen-activated protein kinase 10 (Mus musculus) (UniProt Q61831); assay: JNK3 AlphaScreen Assay (AID 530); settings: JNK3 lysate, c-Jun phosphorylation; series mostly up to 57.1 µM;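 note: kinase came from lysate of stimulated human HepG2 cells; signal reports phosphorylation of biotinylated GST-cJun 1-79 at Ser73 with 10 µM ATP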
Summary of the method: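 Phosphorylation of biotinylated GST-cJun(1-79) at Ser73 is measured by AlphaScreen proximity luminescence. Enzyme is JNK3 in HepG2 lysates activated with interleukin-1beta and tumor necrosis factor alpha; ATP is 10 uM final.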

[2] = biological target: 3',5'-cyclic-AMP phosphodiesterase 4B (Homo sapiens) (UniProt Q07343); assay: qHTS Assay for Inhibitors of PDE-IV (AID 607; active = well fitted activation curve with a large enough effect in the main read-out, with a control signal flat, not every such curve was filed as active); settings: HEK293 ACTOne CNG channel cells, membrane potential fluorescence; series mostly up to 22.9 µM
Summary of the method: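 ACTOne HEK293 cells carry a modified cAMP-gated CNG channel and express endogenous PDE4; plated 1000 cells/well, compounds up to 22.9 uM final. Membrane-potential dye fluorescence (ex 535/em 590) was read; parental cells received 10 uM forskolin + 100 uM RO 20-1724.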

Chain of 3',5'-cyclic-AMP phosphodiesterase 4B (Homo sapiens) (Q07343 whole entry, looked up): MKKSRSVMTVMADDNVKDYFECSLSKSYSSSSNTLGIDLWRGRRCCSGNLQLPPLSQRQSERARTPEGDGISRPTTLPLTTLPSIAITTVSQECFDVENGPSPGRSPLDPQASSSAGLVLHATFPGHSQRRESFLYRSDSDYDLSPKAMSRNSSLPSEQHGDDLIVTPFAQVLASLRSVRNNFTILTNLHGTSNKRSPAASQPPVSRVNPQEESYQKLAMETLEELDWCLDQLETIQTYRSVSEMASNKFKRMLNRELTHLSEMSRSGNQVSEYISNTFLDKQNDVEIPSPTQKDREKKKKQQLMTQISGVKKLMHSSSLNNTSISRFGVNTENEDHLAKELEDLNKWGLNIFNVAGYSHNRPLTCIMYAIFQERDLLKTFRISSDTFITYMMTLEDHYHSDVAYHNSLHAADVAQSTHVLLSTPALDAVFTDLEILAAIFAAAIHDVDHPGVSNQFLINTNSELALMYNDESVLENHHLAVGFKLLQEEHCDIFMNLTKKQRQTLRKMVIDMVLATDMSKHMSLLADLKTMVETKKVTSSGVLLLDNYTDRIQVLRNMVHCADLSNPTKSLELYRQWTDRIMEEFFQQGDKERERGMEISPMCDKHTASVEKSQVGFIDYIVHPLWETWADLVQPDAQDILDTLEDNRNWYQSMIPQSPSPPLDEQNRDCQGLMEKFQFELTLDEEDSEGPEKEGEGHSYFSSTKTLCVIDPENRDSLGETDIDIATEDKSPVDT

SMILES | outcome [1] | outcome [2]
COCCn1c(C(=O)N(C)C)cc2c1C[C@H]1CN(C(=O)c3ccccc3)[C@@](Cc3ccc(F)cc3)(C(=O)OC)[C@@H]21 | inactive | –
COC(=O)[C@@]1(Cc2ccc(OC)cc2)[C@H]2c3cc(C(=O)N4CCCC4)n(Cc4ccc(OC)c(OC)c4)c3C[C@H]2CN1C(=O)c1ccccc1 | inactive | –
CCCC/C=C/C(NC(=O)c1ccc(C(=O)OC)cc1)c1ccccc1 (stereo unspecified) | inactive | –
Cc1ccc(CNC(=O)[C@H](C)[C@@H]2C[C@@]2(C)[C@@H](NC(=O)OCc2ccccc2)c2ccccc2)o1 | inactive | inactive
COC(=O)[C@@]1(Cc2ccccc2)[C@H]2c3cc(C(=O)N4CCCC4)n(Cc4ccccc4)c3C[C@H]2CN1C(=O)c1ccccc1 | inactive | inactive
COC(=O)[C@@]1(Cc2ccc(OC)cc2)[C@H]2c3cc(C(=O)N4CCCC4)n(Cc4ccc(O)c(OC)c4)c3C[C@H]2CN1C(=O)c1ccccc1 | inactive | inactive
COC(=O)[C@@]1(Cc2ccc(OC)cc2)[C@H]2c3cc(C(=O)N4CCCC4)n(CCc4ccc(O)c(OC)c4)c3C[C@H]2CN1C(=O)c1ccccc1 | inactive | inactive
COC(=O)[C@@]1(Cc2ccc(OC)cc2)[C@H]2c3cc(C(=O)N4CCCC4)n(Cc4cc(F)c(F)c(F)c4)c3C[C@H]2CN1C(=O)c1ccccc1 | inactive | inactive
COC(=O)[C@@]1(Cc2ccccc2)[C@H]2c3cc(C(=O)N(C)C)n(Cc4cc(C)n(C)n4)c3C[C@H]2CN1C(=O)c1ccccc1 | inactive | inactive
COC(=O)[C@@]1(Cc2ccc(F)cc2)[C@H]2c3cc(C(=O)N(C)C)n(Cc4ccc(OC)c(OC)c4)c3C[C@H]2CN1C(=O)c1ccccc1 | inactive | –
